# From PubChem BioAssay AID1159580 (chemical genetic matrix, 2015)
# The campaign covered roughly 5,500 compounds. About 2,000 (36%) were called active. Roughly 18% stayed inconclusive and do not appear here. The list shows a part of the results. Values without a mark were called inactive. Rule as the data show it: active = normalized growth mostly below about 0.91 (no sharp cut-off); inconclusive = no clear call, values can overlap the other calls; inactive = mostly above about 0.92.
# Assay: chemical genetic growth profiling, strain panel (AID 1159580);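 also: tested at 20 µM; growth read once vehicle control cultures reached saturation at 30 °C; 1 = growth at the plate median or of vehicle wells; lower values mean less growth of the strain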
# Conditions: S. cerevisiae deletion strains, growth OD
# [1] = locus YAR019C, strain CDC15, hits give low values
# [2] = locus YBL105C, strain PKC1, hits give low values
# [3] = locus YBR135W, strain CKS1, hits give low values
# [4] = locus YBR136W, strain MEC1, hits give low values
# [5] = locus YBR160W, strain CDC28, hits give low values
# [6] = locus YDL017W, strain CDC7, hits give low values
# [7] = locus YDL028C, strain MPS1, hits give low values
# [8] = locus YDL101C, strain DUN1, hits give low values
# [9] = locus YDL108W, strain KIN28, hits give low values
# [10] = locus YDL132W, strain cdc53, hits give low values
# [11] = locus YDL214C, strain PRR2, hits give low values
# [12] = locus YDR052C, strain DBF4, hits give low values
# [13] = locus YDR054C, strain cdc34, hits give low values
# [14] = locus YDR226W, strain ADK1, hits give low values
# [15] = locus YDR477W, strain SNF1, hits give low values
# [16] = locus YER123W, strain YCK3, hits give low values
# [17] = locus YER133W, strain GLC7, hits give low values
# [18] = locus YFL009W, strain cdc4, hits give low values
# [19] = locus YFL029C, strain CAK1, hits give low values
# [20] = locus YFR003C, strain YPI1, hits give low values
# [21] = locus YFR019W, strain FAB1, hits give low values
# [22] = locus YFR028C, strain CDC14, hits give low values
# [23] = locus YGR040W, strain KSS1, hits give low values
# [24] = locus YGR052W, strain FMP48, hits give low values
# [25] = locus YGR092W, strain DBF2, hits give low values
# [26] = locus YHR030C, strain SLT2, hits give low values
# [27] = locus YHR079C, strain IRE1, hits give low values
# [28] = locus YHR082C, strain KSP1, hits give low values
# [29] = locus YHR205W, strain SCH9, hits give low values
# [30] = locus YIL147C, strain SLN1, hits give low values
# [31] = locus YJL095W, strain BCK1, hits give low values
# [32] = locus YJL128C, strain PBS2, hits give low values
# [33] = locus YJL157C, strain FAR1, hits give low values
# [34] = locus YJR016C, strain ILV3, hits give low values
# [35] = locus YJR066W, strain TOR1 (second series), hits give low values
# [36] = locus YJR066W, strain TOR1, hits give low values
# [37] = locus YKL048C, strain ELM1, hits give low values
# [38] = locus YKL067W, strain YNK1, hits give low values
# [39] = locus YKL101W, strain HSL1, hits give low values
# [40] = locus YKL193C, strain SDS22, hits give low values
# [41] = locus YKL203C, strain TOR2, hits give low values
# [42] = locus YLR133W, strain CKI1, hits give low values
# [43] = locus YLR403W, strain SFP1, hits give low values
# [44] = locus YML070W, strain DAK1, hits give low values
# [45] = locus YMR001C, strain CDC5, hits give low values
# [46] = locus YMR205C, strain PFK2 (second series), hits give low values
# [47] = locus YMR277W, strain FCP1, hits give low values
# [48] = locus YNL006W, strain LST8, hits give low values
# [49] = locus YNL020C, strain ARK1, hits give low values
# [50] = locus YNL161W, strain CBK1, hits give low values
# [51] = locus YNL183C, strain NPR1, hits give low values
# [52] = locus YNL207W, strain RIO2, hits give low values
# [53] = locus YNL222W, strain SSU72, hits give low values
# [54] = locus YNL307C, strain MCK1 (second series), hits give low values
# [55] = locus YOL078W, strain AVO1, hits give low values
# [56] = locus YOL136C, strain PFK27, hits give low values
# [57] = locus YOR061W, strain CKA2, hits give low values
# [58] = locus YOR119C, strain RIO1, hits give low values
# [59] = locus YOR231W, strain MKK1, hits give low values
# [60] = locus YOR329C, strain SCD5, hits give low values
# [61] = locus YPL031C, strain PHO85, hits give low values
# [62] = locus YPL153C, strain RAD53, hits give low values
# [63] = locus YPL204W, strain HRR25, hits give low values
# [64] = locus YPL209C, strain IPL1, hits give low values
# [65] = locus YPL256C, strain CLN2, hits give low values
# [66] = locus YPR025C, strain CCL1, hits give low values
# [67] = locus YPR106W, strain ISR1, hits give low values
# [68] = locus YPR111W, strain DBF20, hits give low values
# [69] = strain NNK1, hits give low values
# [70] = strain TSCII, hits give low values
structure (smiles),measurement,setting,value
O=C(NCCNc1ncc(C(F)(F)F)cc1Cl)C(F)(F)Sc1ccccc1,normalized growth,[1],0.985
same,normalized growth,[2],0.983
same,normalized growth,[3],0.971
same,normalized growth,[4],0.973
same,normalized growth,[5],0.984
same,normalized growth,[6],0.977
same,normalized growth,[7],0.97
same,normalized growth,[8],0.976
same,normalized growth,[9],0.957
same,normalized growth,[10],0.988
same,normalized growth,[11],0.898
same,normalized growth,[12],0.986
same,normalized growth,[13],0.978
same,normalized growth,[14],0.982
same,normalized growth,[15],0.919
same,normalized growth,[16],0.828
same,normalized growth,[17],0.924
same,normalized growth,[18],0.982
same,normalized growth,[19],0.988
same,normalized growth,[20],0.972
same,normalized growth,[21],0.885
same,normalized growth,[22],0.989
same,normalized growth,[23],0.916
same,normalized growth,[24],0.978
same,normalized growth,[25],0.909
same,normalized growth,[26],0.99
same,normalized growth,[27],0.994
same,normalized growth,[28],1
same,normalized growth,[29],0.912
same,normalized growth,[30],0.974
same,normalized growth,[31],0.98
same,normalized growth,[32],0.914
same,normalized growth,[33],0.887
same,normalized growth,[34],0.974
same,normalized growth,[35],0.899
same,normalized growth,[36],0.989
same,normalized growth,[37],0.939
same,normalized growth,[38],0.91
same,normalized growth,[39],0.908
same,normalized growth,[40],0.984
same,normalized growth,[41],0.991
same,normalized growth,"locus YLR113W, strain HOG1, hits give low values",0.883
same,normalized growth,[42],0.916
same,normalized growth,[43],0.922
same,normalized growth,[44],0.876
same,normalized growth,[45],0.978
same,normalized growth,[46],0.907
same,normalized growth,[47],0.983
same,normalized growth,[48],0.978
same,normalized growth,[49],0.894
same,normalized growth,[50],0.985
same,normalized growth,[51],0.961
same,normalized growth,[52],0.983
same,normalized growth,[53],0.979
same,normalized growth,[54],0.905
same,normalized growth,[55],0.98
same,normalized growth,[56],0.893
same,normalized growth,[57],0.868
same,normalized growth,[58],0.966
same,normalized growth,[59],0.939
same,normalized growth,[60],0.987
same,normalized growth,[61],0.912
same,normalized growth,[62],0.907
same,normalized growth,[63],0.936
same,normalized growth,[64],0.975
same,normalized growth,[65],1
same,normalized growth,[66],0.98
same,normalized growth,[67],0.984
same,normalized growth,[68],0.968
same,normalized growth,[69],0.982
same,normalized growth,[70],0.982
O=C(NCCNc1ncc(Cl)cc1C(F)(F)F)C(F)(F)Sc1ccccc1,normalized growth,[1],0.982
same,normalized growth,[2],0.978
same,normalized growth,[3],0.975
same,normalized growth,[4],0.984
same,normalized growth,[5],0.979
same,normalized growth,[6],0.977
same,normalized growth,[7],0.992
same,normalized growth,[8],0.982
same,normalized growth,[9],0.981
same,normalized growth,[10],0.977
same,normalized growth,[11],0.987
same,normalized growth,[12],0.982
same,normalized growth,[13],0.991
same,normalized growth,[14],0.982
same,normalized growth,[15],0.996
same,normalized growth,[16],1.01
same,normalized growth,[17],1
same,normalized growth,[18],0.979
same,normalized growth,[19],0.984
same,normalized growth,[20],0.985
same,normalized growth,[21],0.996
same,normalized growth,[22],0.982
same,normalized growth,[23],0.991
same,normalized growth,[24],1.14
same,normalized growth,[25],0.994
same,normalized growth,[26],1.2 [resistant] (active)
same,normalized growth,[27],1.17
same,normalized growth,[28],1.19
same,normalized growth,[29],0.975
same,normalized growth,[30],0.986
same,normalized growth,[31],1.16
same,normalized growth,[32],0.934
same,normalized growth,[33],0.985
same,normalized growth,[34],0.989
same,normalized growth,[35],1.01
same,normalized growth,[36],1.19
same,normalized growth,[37],0.973
same,normalized growth,[38],0.991
same,normalized growth,[39],0.984
same,normalized growth,[40],0.973
same,normalized growth,[41],1.08
same,normalized growth,[42],0.979
same,normalized growth,[43],0.998
same,normalized growth,[44],0.986
same,normalized growth,[45],0.969
same,normalized growth,[46],0.984
same,normalized growth,[47],0.975
same,normalized growth,[48],0.983
same,normalized growth,[49],0.978
same,normalized growth,[50],0.984
same,normalized growth,[51],1.13
same,normalized growth,[52],0.989
same,normalized growth,[53],0.976
same,normalized growth,[54],0.972
same,normalized growth,[55],0.981
same,normalized growth,[56],1
same,normalized growth,[57],0.992
same,normalized growth,[58],1.02
same,normalized growth,[59],1.12
same,normalized growth,[60],0.985
same,normalized growth,[61],0.99
same,normalized growth,[62],1.01
same,normalized growth,[63],0.995
same,normalized growth,[64],0.983
same,normalized growth,[65],1.25 [resistant] (active)
same,normalized growth,[66],0.984
same,normalized growth,[67],0.982
same,normalized growth,[68],0.979
same,normalized growth,[69],0.993
same,normalized growth,[70],0.978
